Of roughly 8,800 targets only a part is listed; those with a hit were picked by preference. About 0.5% of all pairs of compound and target were hits.
compound: C1=CC2=C(C=CC(=C2)/C=C\3/C(=O)NC(=NCC4=CC=CS4)S3)N=C1; test: log2 fold change, soluble protein after heating vs DMSO (PISA); higher = thermal stabilisation; K562 lysate, 10 uM; active = over 0.2 and 3.5 SD of the protein, either way, in both replicates (recomputed)
In short: (§1)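 Thermal stability, expressed as log-two fold change relative to solvent controls, is given from duplicates. Crude K562 extract in PBS pH 7.4 with 1 mM MgCl2, at 1 mg/mL protein, was treated with 10 μM compound for 30 min and heated in aliquots for 3 min across 48°C-58°C. After pooling, adjustment to 0.5% NP-40 at 4°C and centrifugation at 21,000xg for 90 min, supernatant protein was measured by TMTpro 16plex LC-MS/MS with channel sums equalised.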

Chain of UniProt Q13043 (Q13043 whole entry, looked up): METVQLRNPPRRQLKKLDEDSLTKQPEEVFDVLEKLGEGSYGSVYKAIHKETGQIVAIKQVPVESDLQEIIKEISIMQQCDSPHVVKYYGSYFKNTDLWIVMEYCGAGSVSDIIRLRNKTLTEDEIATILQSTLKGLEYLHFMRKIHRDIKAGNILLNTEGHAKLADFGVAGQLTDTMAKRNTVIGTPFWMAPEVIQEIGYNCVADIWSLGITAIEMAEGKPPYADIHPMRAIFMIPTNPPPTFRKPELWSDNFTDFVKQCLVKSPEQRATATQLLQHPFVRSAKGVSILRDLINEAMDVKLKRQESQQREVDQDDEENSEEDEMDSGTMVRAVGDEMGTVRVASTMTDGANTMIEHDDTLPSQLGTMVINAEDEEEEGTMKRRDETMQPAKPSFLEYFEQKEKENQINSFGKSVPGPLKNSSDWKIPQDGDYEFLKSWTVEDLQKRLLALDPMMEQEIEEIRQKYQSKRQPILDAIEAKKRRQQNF
Chain of UniProt O43805 (O43805 whole entry, looked up): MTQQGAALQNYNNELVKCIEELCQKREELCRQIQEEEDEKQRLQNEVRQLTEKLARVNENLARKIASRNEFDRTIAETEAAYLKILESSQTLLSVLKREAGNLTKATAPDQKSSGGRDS
Chain of UniProt Q16637 (Q16637 whole entry, looked up): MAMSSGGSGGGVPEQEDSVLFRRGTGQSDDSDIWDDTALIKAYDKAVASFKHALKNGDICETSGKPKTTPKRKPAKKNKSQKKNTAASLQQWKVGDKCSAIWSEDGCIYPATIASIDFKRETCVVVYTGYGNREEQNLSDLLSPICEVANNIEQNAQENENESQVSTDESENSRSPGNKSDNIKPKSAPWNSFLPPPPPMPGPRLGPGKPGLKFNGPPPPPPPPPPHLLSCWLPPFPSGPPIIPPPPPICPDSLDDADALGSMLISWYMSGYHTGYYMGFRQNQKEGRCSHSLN
Chain of UniProt Q8WVK7 (Q8WVK7 whole entry, looked up): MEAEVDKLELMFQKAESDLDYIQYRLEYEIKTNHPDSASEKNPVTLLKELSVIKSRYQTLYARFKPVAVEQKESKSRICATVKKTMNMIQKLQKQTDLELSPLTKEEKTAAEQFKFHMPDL
Chain of UniProt Q96DI7 (Q96DI7 whole entry, looked up): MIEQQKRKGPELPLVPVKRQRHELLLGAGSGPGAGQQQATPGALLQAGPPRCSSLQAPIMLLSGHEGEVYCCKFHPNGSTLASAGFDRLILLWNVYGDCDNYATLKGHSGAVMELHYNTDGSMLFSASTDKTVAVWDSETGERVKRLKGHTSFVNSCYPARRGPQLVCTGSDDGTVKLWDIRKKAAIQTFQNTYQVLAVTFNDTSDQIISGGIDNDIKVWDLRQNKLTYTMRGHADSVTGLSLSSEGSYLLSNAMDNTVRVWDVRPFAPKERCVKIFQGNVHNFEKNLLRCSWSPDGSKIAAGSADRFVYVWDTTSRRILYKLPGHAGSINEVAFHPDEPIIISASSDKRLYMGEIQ
Chain of UniProt Q9UNE7 (Q9UNE7 whole entry, looked up): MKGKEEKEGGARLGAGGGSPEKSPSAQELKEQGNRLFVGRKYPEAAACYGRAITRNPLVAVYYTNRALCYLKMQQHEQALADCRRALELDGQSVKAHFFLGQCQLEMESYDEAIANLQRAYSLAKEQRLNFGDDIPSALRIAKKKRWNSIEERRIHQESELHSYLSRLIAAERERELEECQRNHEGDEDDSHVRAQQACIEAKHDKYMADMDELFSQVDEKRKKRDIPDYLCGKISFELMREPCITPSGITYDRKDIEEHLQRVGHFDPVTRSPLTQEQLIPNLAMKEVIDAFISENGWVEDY
Chain of UniProt P05455 (P05455 whole entry, looked up): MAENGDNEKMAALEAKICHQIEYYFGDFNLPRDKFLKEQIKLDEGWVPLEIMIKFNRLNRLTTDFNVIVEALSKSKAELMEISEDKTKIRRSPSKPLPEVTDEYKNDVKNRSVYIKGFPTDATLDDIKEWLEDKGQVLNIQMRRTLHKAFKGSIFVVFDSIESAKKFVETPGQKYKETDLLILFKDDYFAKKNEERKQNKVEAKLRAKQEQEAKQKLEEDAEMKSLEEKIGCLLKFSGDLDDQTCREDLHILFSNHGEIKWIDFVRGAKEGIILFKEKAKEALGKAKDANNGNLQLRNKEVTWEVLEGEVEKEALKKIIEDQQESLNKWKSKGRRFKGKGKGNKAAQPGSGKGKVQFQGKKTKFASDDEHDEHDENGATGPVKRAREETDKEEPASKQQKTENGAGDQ
Chain of UniProt Q13395 (Q13395 whole entry, looked up): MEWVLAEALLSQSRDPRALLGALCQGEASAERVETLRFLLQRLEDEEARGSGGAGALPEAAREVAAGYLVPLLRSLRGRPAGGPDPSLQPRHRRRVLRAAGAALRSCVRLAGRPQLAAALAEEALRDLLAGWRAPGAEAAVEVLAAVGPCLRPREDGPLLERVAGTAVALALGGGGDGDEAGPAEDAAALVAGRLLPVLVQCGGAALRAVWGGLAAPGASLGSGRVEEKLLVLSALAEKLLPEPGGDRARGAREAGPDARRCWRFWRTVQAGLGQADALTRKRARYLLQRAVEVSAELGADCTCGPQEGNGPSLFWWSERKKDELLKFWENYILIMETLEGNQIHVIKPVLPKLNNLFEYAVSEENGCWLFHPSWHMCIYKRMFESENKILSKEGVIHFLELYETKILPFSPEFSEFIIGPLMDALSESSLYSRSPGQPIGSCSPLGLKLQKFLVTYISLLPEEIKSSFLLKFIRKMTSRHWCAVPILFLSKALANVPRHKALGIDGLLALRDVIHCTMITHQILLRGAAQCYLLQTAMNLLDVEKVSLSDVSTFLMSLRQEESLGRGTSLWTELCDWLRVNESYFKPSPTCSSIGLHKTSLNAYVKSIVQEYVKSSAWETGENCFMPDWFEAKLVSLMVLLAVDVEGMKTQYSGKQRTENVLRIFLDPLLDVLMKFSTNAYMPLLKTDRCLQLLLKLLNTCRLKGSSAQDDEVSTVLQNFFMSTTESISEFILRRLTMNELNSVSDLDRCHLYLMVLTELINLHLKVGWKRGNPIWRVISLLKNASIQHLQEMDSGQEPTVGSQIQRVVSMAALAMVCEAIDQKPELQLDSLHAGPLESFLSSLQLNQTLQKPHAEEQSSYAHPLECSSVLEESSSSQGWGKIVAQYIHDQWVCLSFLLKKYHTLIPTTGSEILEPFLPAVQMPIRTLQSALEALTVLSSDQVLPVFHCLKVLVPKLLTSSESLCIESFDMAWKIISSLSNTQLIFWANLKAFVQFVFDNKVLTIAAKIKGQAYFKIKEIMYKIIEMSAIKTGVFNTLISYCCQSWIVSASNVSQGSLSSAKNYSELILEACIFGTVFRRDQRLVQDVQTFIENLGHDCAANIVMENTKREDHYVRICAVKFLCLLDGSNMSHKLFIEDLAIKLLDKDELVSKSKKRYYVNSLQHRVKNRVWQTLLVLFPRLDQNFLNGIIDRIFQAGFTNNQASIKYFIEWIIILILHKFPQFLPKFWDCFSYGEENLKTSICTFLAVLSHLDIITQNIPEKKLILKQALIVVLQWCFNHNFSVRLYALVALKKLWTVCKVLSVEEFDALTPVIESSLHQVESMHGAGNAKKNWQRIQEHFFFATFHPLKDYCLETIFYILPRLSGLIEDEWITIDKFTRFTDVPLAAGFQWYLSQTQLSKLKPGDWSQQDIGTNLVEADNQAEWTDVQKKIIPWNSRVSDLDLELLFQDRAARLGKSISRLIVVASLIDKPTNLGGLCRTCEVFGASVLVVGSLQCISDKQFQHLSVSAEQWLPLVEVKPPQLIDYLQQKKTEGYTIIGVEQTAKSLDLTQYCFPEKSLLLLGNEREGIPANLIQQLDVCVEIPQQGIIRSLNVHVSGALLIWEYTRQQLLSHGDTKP
Chain of UniProt P31947 (P31947 whole entry, looked up): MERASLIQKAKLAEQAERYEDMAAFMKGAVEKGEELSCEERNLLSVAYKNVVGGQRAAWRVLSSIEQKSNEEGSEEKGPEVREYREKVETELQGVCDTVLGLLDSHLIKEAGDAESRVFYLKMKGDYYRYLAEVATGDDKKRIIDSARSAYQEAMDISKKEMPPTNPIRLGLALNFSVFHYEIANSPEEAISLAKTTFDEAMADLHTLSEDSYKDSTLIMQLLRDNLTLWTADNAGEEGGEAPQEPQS
Chain of UniProt P52630 (P52630 whole entry, looked up): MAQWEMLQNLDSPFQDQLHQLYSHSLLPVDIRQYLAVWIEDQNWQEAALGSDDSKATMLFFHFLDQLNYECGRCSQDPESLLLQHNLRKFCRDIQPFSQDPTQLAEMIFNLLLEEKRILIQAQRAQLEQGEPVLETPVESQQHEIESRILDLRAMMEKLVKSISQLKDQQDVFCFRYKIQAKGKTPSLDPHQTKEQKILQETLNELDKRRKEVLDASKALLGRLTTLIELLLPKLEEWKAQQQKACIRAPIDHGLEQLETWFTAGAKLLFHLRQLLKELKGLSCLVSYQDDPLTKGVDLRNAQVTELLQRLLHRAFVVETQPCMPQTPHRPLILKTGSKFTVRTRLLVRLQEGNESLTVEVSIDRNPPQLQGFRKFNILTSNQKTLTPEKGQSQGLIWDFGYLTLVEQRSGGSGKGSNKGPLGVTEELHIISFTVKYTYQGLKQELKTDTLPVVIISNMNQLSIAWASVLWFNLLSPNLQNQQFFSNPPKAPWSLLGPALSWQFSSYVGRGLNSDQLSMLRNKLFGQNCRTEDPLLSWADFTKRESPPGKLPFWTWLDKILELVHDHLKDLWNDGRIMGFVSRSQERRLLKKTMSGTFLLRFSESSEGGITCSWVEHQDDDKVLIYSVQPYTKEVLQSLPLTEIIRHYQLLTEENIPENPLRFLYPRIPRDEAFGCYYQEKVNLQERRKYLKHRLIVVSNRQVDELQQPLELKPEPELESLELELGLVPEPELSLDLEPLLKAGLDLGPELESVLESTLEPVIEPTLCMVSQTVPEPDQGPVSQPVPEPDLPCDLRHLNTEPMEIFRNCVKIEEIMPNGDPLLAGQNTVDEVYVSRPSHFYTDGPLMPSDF
Chain of UniProt Q9UJC5 (Q9UJC5 whole entry, looked up): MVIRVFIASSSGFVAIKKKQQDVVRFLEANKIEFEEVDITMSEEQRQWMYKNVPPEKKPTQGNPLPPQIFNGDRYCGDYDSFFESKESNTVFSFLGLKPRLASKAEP

log2 fold change, inactive:
STUB1 (UniProt Q9UNE7) -0.022
STIM1 (UniProt Q13586) 0.021
SNCA (UniProt P37840) 0.025
SSB (UniProt P05455) -0.025
SNRPD3 (UniProt P62318) -0.057
SSNA1 (UniProt O43805) 0.07
SRSF2 (UniProt Q01130) -0.038
SORBS3 (UniProt O60504) 0.018

compound: C1=CC2=NC=CN=C2C=C1/C=C/3\C(=O)NC(=O)S3; test: as above
In short: as §1

log2 fold change, inactive:
SLC27A2 (UniProt O14975) 0.048
SH3BGRL2 (UniProt Q9UJC5) -0.049
STAT2 (UniProt P52630) 0.034
SLC39A11 (UniProt Q8N1S5) -0.071
SYF2 (UniProt O95926) -0.015
SMC3 (UniProt Q9UQE7) -0.013
SPIRE1 (UniProt Q08AE8) -0.067
SNRNP40 (UniProt Q96DI7) -0.031
STMN3 (UniProt Q9NZ72) -0.062
SMN1 (UniProt Q16637) -0.055
TARBP1 (UniProt Q13395) -0.059
SKA2 (UniProt Q8WVK7) -0.042
STK4 (UniProt Q13043) -0.008
SMG1 (UniProt Q96Q15) 0.029
SKA3 (UniProt Q8IX90) -0.052
SFN (UniProt P31947) -0.002

— the supplement of paper PMC10849652
